# Source: PubChem BioAssay (EPA / NIEHS)
# Calls of active or inactive are those of the source. Rule for the calls: active = hit-call score of the fitted dose curve at least 0.9, where 1 is the maximum; inactive = score below 0.9.
# Key:
# [1] = ATG_GRE_CIS: Attagene CIS-FACTORIAL HepG2 Assay for human Glucocorticoid Response Elements (GRE) (AID 2282947); details: HepG2 GRE cis-reporter, Attagene multiplex mRNA; actives raise or lower the signal
# How it was run: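 Transiently transfected HepG2 cells carrying GRE cis-reporter units (endogenous TF activity) dosed 24 h; reporter mRNA quantified by RT-PCR, 6-FAM labelling, HpaI digestion and capillary electrophoresis. Bidirectional fit versus DMSO baseline.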
# [2] = ATG_ISRE_CIS: Attagene CIS-FACTORIAL HepG2 Assay for human Interferon Regulatory Factor 1 (IRF1) binding to an Interferon-Stimulated Response Element (ISRE) (AID 2282948); details: HepG2 ISRE cis-reporter (Attagene), mRNA transcription readout; actives raise or lower the signal
# How it was run: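 Transiently transfected HepG2 cells carrying cis-element reporter units, dosed 24 hours. Reporter mRNA quantified by RT-PCR, fluorescent primer extension, HpaI digestion and capillary electrophoresis. Bidirectional fitting relative to DMSO.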
# [3] = ATG_M_32_CIS: Attagene CIS-FACTORIAL HepG2 Assay for M32 Transcription Factor (Internal Marker) (AID 2282949); details: HepG2 Attagene cis-factorial M32 reporter, mRNA; actives raise or lower the signal;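 note: background control marker of the multiplexed CIS panel rather than a real target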
# How it was run: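 HepG2 cells transiently transfected with multiplexed cis-regulated reporter units, dosed 24 h. Reporter mRNA quantified by RT-PCR, 6-FAM labelling, HpaI digestion and capillary electrophoresis; bidirectional fit vs DMSO.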
# [4] = ATG_M_06_CIS: Attagene CIS-FACTORIAL HepG2 Assay for M06 Transcription Factor (Internal Marker) (AID 2282950); details: HepG2 Attagene CIS-FACTORIAL M06 internal marker reporter; actives raise or lower the signal
# How it was run: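 Terse: HepG2, transient MRTU transfection (FuGene 6), 24 h dosing; total RNA, oligo(dT) RT, PCR, FAM label, HpaI cut, capillary electrophoresis; bidirectional fit vs DMSO baseline; background-control endpoint.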
# [5] = biological target: Hypoxia-inducible factor 1-alpha (Homo sapiens) (UniProt Q16665); assay: ATG_HIF1a_CIS: Attagene CIS-FACTORIAL HepG2 Assay for human Hypoxia Inducible Factor 1 (HIF1A) (AID 2282951); details: HepG2 Attagene cis-factorial HIF1a reporter transcription; actives raise or lower the signal
# How it was run: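 Activity is fitted in both directions relative to DMSO. Reporter transcripts are read by RT-PCR, fluorescent primer extension and capillary electrophoresis after 24 h chemical treatment. The cells are HepG2 carrying transiently transfected cis-element-driven reporter units responding to endogenous factors.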
# [6] = biological target: Hepatocyte nuclear factor 6 (Homo sapiens) (UniProt Q9UBC0); assay: ATG_HNF6_CIS: Attagene CIS-FACTORIAL HepG2 Assay for human Hepatocyte Nuclear Factor 6 (HNF6) (AID 2282952); details: HepG2 Attagene cis-factorial HNF6 reporter transcription; actives raise or lower the signal
# How it was run: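 Reporter mRNA induction or loss in HepG2 after 24 h exposure; transient cis-MRTU transfection; fragments quantified by capillary electrophoresis; bidirectional analysis, DMSO as negative control.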
# [7] = ATG_MRE_CIS: Attagene CIS-FACTORIAL HepG2 Assay for human Metal Responsive Element (MRE) (AID 2282954); details: HepG2 MRE cis-reporter transcription, Attagene multiplex; actives raise or lower the signal
# How it was run: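 HepG2 cells transiently transfected with cis-element-driven reporter units; mRNA measured 24 h after dosing. Reporter transcripts quantified by RT-PCR, FAM labelling, HpaI digestion and capillary electrophoresis; bidirectional fit versus DMSO.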
# [8] = biological target: Paired box protein Pax-6 (Homo sapiens) (UniProt P26367); assay: ATG_Pax6_CIS: Attagene CIS-FACTORIAL HepG2 Assay for human Paired Box 6 (PAX6) (AID 2282956); details: HepG2 CIS-FACTORIAL PAX6 reporter transcription, RNA readout; actives raise or lower the signal
# How it was run: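 HepG2 cells transiently transfected with cis-promoter-driven multiplexed reporter units sensing endogenous transcription factor activity; 24 h chemical exposure. Reporter mRNA quantified by RT-PCR, 6-FAM labelling, HpaI digestion and capillary electrophoresis; bidirectional fit versus DMSO baseline.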
# [9] = ATG_PXRE_CIS: Attagene CIS-FACTORIAL HepG2 Assay for human Pregnane X Receptor Element (PXRE) (AID 2282957); details: HepG2 Attagene CIS-FACTORIAL PXRE reporter, mRNA; actives raise or lower the signal
# How it was run: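 Transiently transfected HepG2 cells were dosed and incubated for 24 h. RNA was then isolated, DNase-treated, reverse-transcribed and reporter sequences amplified. Labeled, HpaI-digested fragments were quantified by capillary electrophoresis against DMSO.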
# [10] = ATG_PPRE_CIS: Attagene CIS-FACTORIAL HepG2 Assay for human Peroxisome Proliferator-activated Response Element (PPRE) (AID 2282958); details: HepG2 PPRE cis-element reporter, Attagene transcription factor profiling; actives raise or lower the signal
# How it was run: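 Endogenous PPRE-driven transcription is measured in HepG2 cells carrying transfected multi-reporter constructs. Reporter transcripts are quantified by RT-PCR, HpaI digestion and capillary electrophoresis 24 h after dosing. DMSO baseline, bidirectional fit.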
# [11] = ATG_RORE_CIS: Attagene CIS-FACTORIAL HepG2 Assay for human RAR-related Orphan Receptor Element (RORE) (AID 2282959); details: HepG2 Attagene cis-factorial RORE reporter, mRNA; actives raise or lower the signal
# How it was run: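 RORE reporter transcripts reflecting endogenous factor activity were read after 24 h compound exposure of transfected HepG2 cells, using reverse transcription, PCR, fluorescent labelling and capillary electrophoresis sizing. Gain or loss fitted against DMSO.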
# [12] = ATG_Sox_CIS: Attagene CIS-FACTORIAL HepG2 Assay for human SRY-box transcription factor (SOX) (AID 2282960); details: HepG2 Attagene cis-factorial SOX reporter, mRNA; actives raise or lower the signal
# How it was run: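 Reporter transcripts, measured by RT-PCR and capillary electrophoresis of labelled fragments, report endogenous SOX transcription factor activity. Transiently transfected human HepG2 cells receive chemical for 24 h; changes in either direction are fitted relative to DMSO.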
# [13] = biological target: Transcription factor Sp1 (Homo sapiens) (UniProt P08047); assay: ATG_Sp1_CIS: Attagene CIS-FACTORIAL HepG2 Assay for human Specificity Protein 1 (Sp1) (AID 2282961); details: HepG2 Sp1 cis-reporter transcription, actives raise or lower the signal
# How it was run: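 Read-out is reporter transcript level, measured by RT-PCR and fluorescent capillary electrophoresis after 24 h chemical treatment. System: transiently transfected HepG2 cells reporting endogenous transcription factor activity; gain or loss fitted against DMSO baseline.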
# [14] = ATG_SREBP_CIS: Attagene CIS-FACTORIAL HepG2 Assay for human Sterol Regulatory Element Binding (SREBP) (AID 2282962); details: HepG2 Attagene cis-factorial SREBP reporter, mRNA; actives raise or lower the signal
# How it was run: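 HepG2 cells transiently transfected with multiplexed cis-promoter reporter units sensing endogenous transcription factors; reporter mRNA measured 24 h after dosing by RT-PCR, 6-FAM labeling, HpaI digestion and capillary electrophoresis. Bidirectional fit versus DMSO.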
# [15] = biological target: Signal transducer and activator of transcription 3 (Homo sapiens) (UniProt P40763); assay: ATG_STAT3_CIS: Attagene CIS-FACTORIAL HepG2 Assay for human Signal Transducer and Activator of Transcription 3 (STAT3) (AID 2282963); details: HepG2, Attagene cis-factorial STAT3 reporter transcription; actives raise or lower the signal
# How it was run: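 HepG2 cells transiently transfected with multiple cis-element-driven reporter units report endogenous transcription factor activity. After 24 h compound exposure, reporter mRNA is measured by RT-PCR, 6-FAM labelling, HpaI digestion and capillary electrophoresis. Fitted bidirectionally versus DMSO.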
# [16] = ATG_TA_CIS: Attagene CIS-FACTORIAL HepG2 Assay for human TA Basal Promoter (AID 2282964); details: HepG2 Attagene CIS-factorial TA basal promoter reporter; actives raise or lower the signal
# How it was run: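 Transfected HepG2, 24 h compound exposure; RNA → RT-PCR → FAM primer extension → HpaI cut → CE fluorescence. Gain/loss-of-signal fitted against DMSO negative control. Background-control readout.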
# [17] = ATG_TCF_b_cat_CIS: Attagene CIS-FACTORIAL HepG2 Assay for human T-Cell-Factor with beta-catenin (TCF/b-cat) (AID 2282965); details: HepG2 TCF/beta-catenin cis-reporter transcription, actives raise or lower the signal
# How it was run: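 HepG2, transient MRTU transfection, cis-element-driven reporters (endogenous TFs). 24 h compound exposure. Readout: reporter mRNA by RT-PCR + 6-FAM primer extension, HpaI digest, capillary electrophoresis. Gain/loss fit vs DMSO baseline.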
# [18] = biological target: Heat shock factor protein 1 (Homo sapiens) (UniProt Q00613); assay: ATG_HSE_CIS: Attagene CIS-FACTORIAL HepG2 Assay for human Heat Shock Transcription Factor 1 (HSE) (AID 2282953); details: HepG2 HSE cis-reporter, Attagene RNA transcription; actives raise or lower the signal
# How it was run: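 Read-out: fluorescence of reporter-specific RT-PCR fragments separated by capillary electrophoresis. HepG2 carrying transfected cis-element reporter units; 24 h dosing; activity fitted in both directions relative to DMSO baseline.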
# [19] = ATG_PBREM_CIS: Attagene CIS-FACTORIAL HepG2 Assay for human Phenobarbital-responsive Enhancer Module (PBREM) (AID 2282955); details: HepG2 PBREM cis-reporter, Attagene multiplexed transcription; actives raise or lower the signal
# How it was run: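 Endogenous transcription factor activity was read from reporter transcripts in transiently transfected human HepG2 liver cells after 24 h dosing. RT-PCR products were fluorescently labelled, HpaI-cut and sized by capillary electrophoresis; activity fitted bidirectionally against DMSO baseline.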
# Chain of Transcription factor Sp1 (Homo sapiens) (P08047 whole entry, looked up): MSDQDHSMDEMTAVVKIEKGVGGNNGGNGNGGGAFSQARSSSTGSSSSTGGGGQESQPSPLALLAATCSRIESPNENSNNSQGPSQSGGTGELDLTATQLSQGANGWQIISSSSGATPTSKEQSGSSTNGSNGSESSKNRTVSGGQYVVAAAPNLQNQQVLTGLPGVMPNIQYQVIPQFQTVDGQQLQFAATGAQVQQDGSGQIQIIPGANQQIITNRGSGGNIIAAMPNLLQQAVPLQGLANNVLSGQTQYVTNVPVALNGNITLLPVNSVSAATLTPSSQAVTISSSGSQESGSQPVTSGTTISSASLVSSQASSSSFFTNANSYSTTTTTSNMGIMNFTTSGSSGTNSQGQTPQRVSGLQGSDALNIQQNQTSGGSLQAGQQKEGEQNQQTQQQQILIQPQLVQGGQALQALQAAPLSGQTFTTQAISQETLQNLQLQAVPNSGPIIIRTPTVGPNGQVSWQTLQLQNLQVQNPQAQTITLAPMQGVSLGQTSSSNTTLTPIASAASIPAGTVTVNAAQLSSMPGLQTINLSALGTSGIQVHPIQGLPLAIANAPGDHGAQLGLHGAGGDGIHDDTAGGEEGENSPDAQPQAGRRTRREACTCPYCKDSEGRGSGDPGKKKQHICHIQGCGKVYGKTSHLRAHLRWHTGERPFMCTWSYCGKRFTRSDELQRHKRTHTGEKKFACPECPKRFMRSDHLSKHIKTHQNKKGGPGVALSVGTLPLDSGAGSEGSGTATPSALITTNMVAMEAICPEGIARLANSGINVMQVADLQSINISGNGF
# Chain of Hypoxia-inducible factor 1-alpha (Homo sapiens) (Q16665 whole entry, looked up): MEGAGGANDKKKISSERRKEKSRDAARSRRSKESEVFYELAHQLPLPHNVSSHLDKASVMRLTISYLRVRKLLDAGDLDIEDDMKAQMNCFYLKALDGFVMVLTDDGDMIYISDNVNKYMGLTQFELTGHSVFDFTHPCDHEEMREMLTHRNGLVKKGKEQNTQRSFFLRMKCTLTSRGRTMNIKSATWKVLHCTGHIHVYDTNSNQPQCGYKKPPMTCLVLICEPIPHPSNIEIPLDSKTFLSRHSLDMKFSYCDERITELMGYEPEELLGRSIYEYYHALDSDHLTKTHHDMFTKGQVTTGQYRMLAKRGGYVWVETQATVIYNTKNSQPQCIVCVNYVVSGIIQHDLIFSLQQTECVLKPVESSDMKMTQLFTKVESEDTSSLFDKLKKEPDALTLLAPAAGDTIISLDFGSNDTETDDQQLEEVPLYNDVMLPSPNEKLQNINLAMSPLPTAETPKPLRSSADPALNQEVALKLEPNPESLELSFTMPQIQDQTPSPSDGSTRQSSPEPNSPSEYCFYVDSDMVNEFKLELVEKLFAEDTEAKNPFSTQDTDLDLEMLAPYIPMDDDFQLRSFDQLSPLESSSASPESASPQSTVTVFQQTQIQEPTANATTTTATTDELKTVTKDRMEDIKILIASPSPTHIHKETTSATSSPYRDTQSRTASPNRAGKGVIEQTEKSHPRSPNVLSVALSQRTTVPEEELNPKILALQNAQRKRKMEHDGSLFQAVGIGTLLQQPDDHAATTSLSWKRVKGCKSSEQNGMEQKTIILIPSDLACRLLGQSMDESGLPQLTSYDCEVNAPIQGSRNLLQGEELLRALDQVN
# Chain of Signal transducer and activator of transcription 3 (Homo sapiens) (P40763 whole entry, looked up): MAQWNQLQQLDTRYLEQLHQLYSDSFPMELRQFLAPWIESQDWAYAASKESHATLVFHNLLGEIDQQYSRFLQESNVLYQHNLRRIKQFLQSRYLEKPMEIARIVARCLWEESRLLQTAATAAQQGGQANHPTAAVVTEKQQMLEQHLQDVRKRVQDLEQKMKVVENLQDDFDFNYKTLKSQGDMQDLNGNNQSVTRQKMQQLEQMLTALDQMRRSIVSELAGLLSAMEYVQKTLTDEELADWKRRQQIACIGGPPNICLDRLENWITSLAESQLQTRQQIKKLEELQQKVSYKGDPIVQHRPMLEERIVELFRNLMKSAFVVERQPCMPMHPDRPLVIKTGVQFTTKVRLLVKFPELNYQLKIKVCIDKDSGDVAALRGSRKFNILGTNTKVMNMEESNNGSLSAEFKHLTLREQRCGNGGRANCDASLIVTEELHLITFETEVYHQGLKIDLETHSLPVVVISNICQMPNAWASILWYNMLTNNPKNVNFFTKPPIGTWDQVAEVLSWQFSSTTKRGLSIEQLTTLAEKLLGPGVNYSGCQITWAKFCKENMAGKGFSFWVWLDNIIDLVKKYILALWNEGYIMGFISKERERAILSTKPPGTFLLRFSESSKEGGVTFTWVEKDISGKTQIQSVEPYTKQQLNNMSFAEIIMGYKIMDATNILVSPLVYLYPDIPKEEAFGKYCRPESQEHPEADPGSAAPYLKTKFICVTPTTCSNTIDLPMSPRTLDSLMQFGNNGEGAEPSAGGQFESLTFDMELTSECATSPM
# Chain of Hepatocyte nuclear factor 6 (Homo sapiens) (Q9UBC0 whole entry, looked up, the tested form may be a part): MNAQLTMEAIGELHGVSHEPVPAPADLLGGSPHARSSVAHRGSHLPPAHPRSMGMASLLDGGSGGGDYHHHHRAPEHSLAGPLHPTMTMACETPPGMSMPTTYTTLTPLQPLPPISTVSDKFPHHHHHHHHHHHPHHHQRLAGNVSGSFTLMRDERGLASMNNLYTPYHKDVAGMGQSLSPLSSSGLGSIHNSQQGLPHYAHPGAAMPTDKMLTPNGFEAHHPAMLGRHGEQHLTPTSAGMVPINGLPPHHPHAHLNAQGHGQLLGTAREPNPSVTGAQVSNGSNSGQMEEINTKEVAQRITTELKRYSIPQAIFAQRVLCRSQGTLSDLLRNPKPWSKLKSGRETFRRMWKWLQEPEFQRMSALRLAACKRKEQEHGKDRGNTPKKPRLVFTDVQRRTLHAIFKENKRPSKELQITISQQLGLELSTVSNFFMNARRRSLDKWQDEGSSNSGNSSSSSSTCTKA
# Chain of Heat shock factor protein 1 (Homo sapiens) (Q00613 whole entry, looked up, the tested form may be a part): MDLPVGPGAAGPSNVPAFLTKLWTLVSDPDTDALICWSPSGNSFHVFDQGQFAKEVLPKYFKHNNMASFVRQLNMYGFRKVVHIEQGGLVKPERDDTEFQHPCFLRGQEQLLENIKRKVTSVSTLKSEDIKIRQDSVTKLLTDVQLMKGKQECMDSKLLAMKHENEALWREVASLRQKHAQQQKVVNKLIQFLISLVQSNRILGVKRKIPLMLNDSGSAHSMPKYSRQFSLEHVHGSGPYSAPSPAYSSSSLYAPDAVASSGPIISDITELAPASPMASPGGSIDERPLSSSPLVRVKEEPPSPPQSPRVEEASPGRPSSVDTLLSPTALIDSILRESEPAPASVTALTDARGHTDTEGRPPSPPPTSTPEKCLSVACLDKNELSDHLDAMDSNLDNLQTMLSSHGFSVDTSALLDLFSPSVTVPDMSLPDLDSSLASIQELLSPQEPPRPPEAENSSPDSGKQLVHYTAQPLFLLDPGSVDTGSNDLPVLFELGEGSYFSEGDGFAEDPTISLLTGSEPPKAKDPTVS
# Chain of Paired box protein Pax-6 (Homo sapiens) (P26367 whole entry, looked up): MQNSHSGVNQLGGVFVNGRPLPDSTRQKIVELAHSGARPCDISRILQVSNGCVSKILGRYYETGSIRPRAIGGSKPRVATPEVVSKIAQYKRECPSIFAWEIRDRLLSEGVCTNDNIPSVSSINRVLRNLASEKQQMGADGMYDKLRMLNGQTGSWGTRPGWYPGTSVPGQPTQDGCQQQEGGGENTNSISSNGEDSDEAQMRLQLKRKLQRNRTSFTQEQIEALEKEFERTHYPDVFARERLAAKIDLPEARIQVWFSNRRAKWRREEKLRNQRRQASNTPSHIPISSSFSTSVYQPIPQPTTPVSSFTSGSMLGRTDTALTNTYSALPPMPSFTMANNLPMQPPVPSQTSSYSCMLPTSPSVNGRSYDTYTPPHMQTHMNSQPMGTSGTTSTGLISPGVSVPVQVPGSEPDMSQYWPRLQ
smiles,measurement,setting,value
COCCOCCOCCOCCOC,outcome,[1],inactive
same,outcome,[2],inactive
same,outcome,[3],inactive
same,outcome,[4],inactive
same,outcome,[5],inactive
same,outcome,[6],inactive
same,outcome,[7],inactive
same,outcome,[8],inactive
same,outcome,[9],inactive
same,outcome,[10],inactive
same,outcome,[11],inactive
same,outcome,[12],inactive
same,outcome,[13],inactive
same,outcome,[14],inactive
same,outcome,[15],inactive
same,outcome,[16],inactive
same,outcome,[17],inactive
CCCCCCCC/C=C\CCCCCCCC(=O)OCCO,outcome,[1],inactive
same,outcome,[2],inactive
same,outcome,[3],inactive
same,outcome,[4],inactive
same,outcome,[5],inactive
same,outcome,[18],inactive
same,outcome,[7],inactive
same,outcome,[8],inactive
same,AC50,[9],12.8 µM (active)
same,outcome,[10],inactive
same,outcome,[11],inactive
same,outcome,[12],inactive
same,outcome,[13],inactive
same,outcome,[14],inactive
same,outcome,[15],inactive
same,outcome,[16],inactive
same,outcome,[17],inactive
CCCCCC(C)O (centres undefined),outcome,[1],inactive
same,outcome,[2],inactive
same,outcome,[3],inactive
same,outcome,[4],inactive
same,outcome,[6],inactive
same,outcome,[18],inactive
same,outcome,[7],inactive
same,outcome,[19],inactive
same,outcome,[8],inactive
same,outcome,[9],inactive
same,outcome,[10],inactive
same,outcome,[11],inactive
same,outcome,[12],inactive
same,outcome,[13],inactive
same,outcome,[14],inactive
same,outcome,[15],inactive
same,outcome,[16],inactive
same,outcome,[17],inactive
Cc1cccc(OCCOc2cccc(C)c2)c1,outcome,[1],inactive
same,outcome,[2],inactive
same,outcome,[3],inactive
same,outcome,[4],inactive
same,outcome,[6],inactive
same,outcome,[18],inactive
same,outcome,[7],inactive
same,outcome,[19],inactive
same,outcome,[8],inactive
same,outcome,[9],inactive
same,outcome,[10],inactive
same,outcome,[11],inactive
same,outcome,[12],inactive
same,outcome,[13],inactive
same,outcome,[14],inactive
same,outcome,[15],inactive
same,outcome,[17],inactive
C=C(C)c1cccc(C(C)(C)N=C=O)c1,outcome,[1],inactive
same,outcome,[2],inactive
same,outcome,[3],inactive
same,outcome,[4],inactive
same,outcome,[6],inactive
same,outcome,[18],inactive
same,outcome,[7],inactive
same,outcome,[19],inactive
same,outcome,[8],inactive
same,AC50,[9],0.0919 µM (active)
same,outcome,[11],inactive
same,outcome,[12],inactive
same,outcome,[14],inactive
same,outcome,[15],inactive
same,outcome,[16],inactive
same,outcome,[17],inactive
CC(=O)OCC(=O)[C@@]12N=C(C)O[C@@H]1C[C@H]1[C@@H]3CCC4=CC(=O)C=C[C@]4(C)[C@H]3[C@@H](O)C[C@@]12C,AC50,[1],0.189 µM (active)
same,outcome,[2],inactive
same,outcome,[3],inactive
same,outcome,[4],inactive
same,outcome,[5],inactive
same,outcome,[18],inactive
same,outcome,[7],inactive
same,outcome,[19],inactive
same,outcome,[8],inactive
same,AC50,[9],17.6 µM (active)
same,outcome,[10],inactive
same,outcome,[11],inactive
same,outcome,[12],inactive
same,outcome,[13],inactive
same,outcome,[14],inactive
same,outcome,[15],inactive
same,outcome,[16],inactive
same,outcome,[17],inactive
COc1ccc2nc(N)sc2c1,outcome,[1],inactive
same,outcome,[2],inactive
same,outcome,[3],inactive
same,outcome,[4],inactive
same,outcome,[5],inactive
same,outcome,[7],inactive
same,outcome,[19],inactive
same,outcome,[8],inactive
same,outcome,[9],inactive
same,outcome,[11],inactive
same,outcome,[12],inactive
same,outcome,[13],inactive
same,outcome,[14],inactive
same,outcome,[15],inactive
same,outcome,[16],inactive
same,outcome,[17],inactive
